Data from PubChem BioAssay (EPA / NIEHS).
Inconclusive results are not listed. Calls of active or inactive are those of the source. How the source made its calls, unless noted: active means hit-call score of the fitted dose curve at least 0.9, where 1 is the maximum; inconclusive means response in the unintended direction; inactive means score below 0.9.

Assays:
PGR (gene 5241) [1] = biological target: PGR (gene 5241) (UniProt P06401); test: TOX21_PR_BLA_Followup_Antagonist_ratio: Tox21 HEK293 Progesterone Receptor (PR) Antagonism Beta-lactamase Follow-Up Assay, Ratio (AID 2283934)
In short: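 HEK293T PR-UAS-bla, 2% CS-FBS; 6 hr plating, then cpd + R5020 (1 nM final), 16 hr 37C/5% CO2. B/G FRET substrate 2 h RT. Ratio ch2/ch1 vs DMSO; CellTiter-Glo viability multiplexed, autofluorescence checked.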

[2] = TOX21_PR_BLA_Followup_Agonist_viability: Viability Assessment in the Tox21 HEK293 Progesterone Receptor (PR) Agonism Beta-lactamase Follow-Up Assay (AID 2283935);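 further: signal loss means lower viability so actives are cytotoxic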
In short: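 HEK293T PR-UAS-bla, 3,000 cells/well, 2% CS-FBS; 6 hr pre-incubation; cpd in DMSO, 16 hr 37C; LiveBLAzer 2 hr RT, then CellTiter-Glo 30 min RT, luminescence. Decrease = lost viability.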

[3] = TOX21_PR_BLA_Followup_Antagonist_viability: Viability Assessment in the Tox21 HEK293 Progesterone Receptor (PR) Antagonism Beta-lactamase Follow-Up Assay (AID 2283936);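 further: hits lower the luminescence signal meaning cytotoxicity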
In short: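 PR-UAS-bla HEK293T cells (3,000/well, 2% charcoal-stripped FBS) given compound plus R5020 agonist, 16 h at 37C. CellTiter-Glo added after bla read, 30 min at room temperature; luminescence loss indicates cytotoxicity.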

PGR (gene 5241) [4] = biological target: PGR (gene 5241) (UniProt P06401); test: TOX21_PR_LUC_Followup_Antagonist: Tox21 HEK293 Progesterone Receptor (PR) Antagonism Luciferase Follow-Up Assay (AID 2283938);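 further: curve fitted upward as signal gain over DMSO baseline despite antagonist label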
In short: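 A follow-up to the PR bla screen using HEK293-PR-A-luc cells, multiplexed with cell viability to flag cytotoxicity. Reporter luminescence after 16 h compound exposure was analysed relative to DMSO.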

[5] = TOX21_PR_LUC_Followup_Antagonist_viability: Viability Assessment in the Tox21 HEK293 Progesterone Receptor (PR) Antagonism Luciferase Follow-Up Assay (AID 2283940)
In short: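 Multiplexed viability counter-screen: after 5 days in charcoal-stripped-FBS medium, HEK293-PR-A-luc cells are plated, pinned with DMSO-dissolved compounds for 16 h at 37C, and ATP content is quantified luminescently via CellTiter-Glo.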

[6] = TOX21_PR_LUC_Followup_Agonist_viability: Viability Assessment in the Tox21 HEK293 Progesterone Receptor (PR) Agonism Luciferase Follow-Up Assay (AID 2283941);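 further: loss of signal means cytotoxicity so actives lower viability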
In short: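 Cells were kept 5 days in charcoal-stripped serum medium before plating HEK293-PR-A-luc at 3,000 cells/well. After 5 h they received DMSO-dissolved compound and incubated 16 h at 37C. Viability was taken from CellTiter-Glo ATP luminescence.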

[7] = biological target: T1, Thyroid hormone receptor alpha (Rattus norvegicus) + Thyroid hormone receptor beta (Rattus norvegicus) (UniProt P18113+P63059); test: TOX21_TR_LUC_GH3_Agonist_Followup: Tox21 GH3 Thyroid Hormone Receptor Agonism Luciferase Follow-Up Assay (AID 2283939)
In short: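 Rat GH3 cells (1,500/well) in serum-free assay medium, treated with 15-point series, 92 uM to 5 nM final, for 24 h at 37C. Luciferase via ONE-Glo luminescence; gain of signal fitted against DMSO, T3 positive control.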

THRA (gene 7067) = THRA (gene 7067) (UniProt P10827); test: TOX21_TRA_COA_Agonist_Followup_ratio: Tox21 Thyroid Hormone Receptor alpha Agonism through Coactivator Recruitment Follow-Up Assay, Ratio (AID 2283948; active means hit-call score of the fitted dose curve at least 0.9, where 1 is the maximum; inactive means score below 0.9)
In short: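 First, compound was incubated with 2.5 nM GST-TRα LBD in 0.10% BSA. Next, 200 nM fluorescein-SRC-2 and 2 nM Tb-anti-GST antibody were added. Finally, the 520:495 nm ratio was normalized to DMSO and T3 controls.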

THRB (gene 7068) [8] = biological target: THRB (gene 7068) (UniProt P10828); test: TOX21_TRB_BLA_Agonist_Followup_ratio: Tox21 Thyroid Hormone Receptor beta Agonism Beta-lactamase (BLA) Follow-Up Assay, Ratio (AID 2283954)
In short: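 Human TRβ LBD–GAL4 DBD fusion in GeneBLAzer UAS-bla HEK293T cells; 11 concentrations in triplicate, 18 h at 37°C/5% CO2, T3 as agonist control. CCF4-AM substrate 2 h at room temperature; 460:530 nm ratio fitted for gain of signal versus DMSO.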

[9] = TOX21_TRB_BLA_Agonist_Followup_viability: Viability Assessment in the Tox21 Thyroid Hormone Receptor beta Agonism Beta-lactamase (BLA) Follow-Up Assay (AID 2283956)
In short: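 TRb-bla HEK293T cells (GAL4-DBD/human TRb LBD) in 2% charcoal-stripped FBS medium were exposed 18 h at 37C to 11 concentrations in triplicate. CellTiter-Glo ATP luminescence was read after 30 min at room temperature, with bidirectional fitting against DMSO.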

THRB (gene 7068) [10] = biological target: THRB (gene 7068) (UniProt P10828); test: TOX21_TRB_COA_Agonist_Followup_ratio: Tox21 Thyroid Hormone Receptor beta Agonism through Coactivator Recruitment Follow-Up Assay, Ratio (AID 2283963; active means hit-call score of the fitted dose curve at least 0.9, where 1 is the maximum; inactive means score below 0.9)
In short: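 First, the GST-fused TRβ ligand-binding domain (5.0 nM) was incubated with test compound in 0.10% BSA. Next, fluorescein-tagged SRC-2 peptide (200 nM) and terbium anti-GST antibody (2 nM) were added. Finally, TR-FRET emission ratios were normalized against DMSO and T3 controls.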

[11] = biological target: Retinoic acid receptor RXR-alpha (Homo sapiens) (UniProt P19793); test: TOX21_TR_RXR_BLA_Agonist_Followup_ratio: Tox21 Thyroid Hormone Receptor beta Retinoid X Receptor alpha (RXRa) Agonism Beta-lactamase (BLA) Follow-Up Assay, Ratio (AID 2283968)
In short: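 HEK293T RXRa-bla, qHTS; cpd 11-pt conc. in triplicate, 16 h 37C/5% CO2; CCF4-AM 2 h RT; ratio 460:530 nm; agonist direction vs DMSO; 9-cis retinoic acid as positive control.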

[12] = TOX21_TR_RXR_BLA_Agonist_Followup_viability: Viability Assessment in the Tox21 Thyroid Hormone Receptor beta Retinoid X Receptor alpha (RXRa) Agonism Beta-lactamase (BLA) Follow-Up Assay (AID 2283970)
In short: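 Cells: HEK293T RXRa-UAS-bla, 2,500/well; medium phenol red-free DMEM + 2% charcoal-stripped FBS; 16h, 37C/5% CO2; qHTS concentration series. Read: CellTiter-Glo luminescence (ATP); bidirectional fit, DMSO = baseline.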

PGR (gene 5241) [13] = biological target: PGR (gene 5241) (UniProt P06401); test: TOX21_PR_LUC_Followup_Agonist: Tox21 HEK293 Progesterone Receptor (PR) Agonism Luciferase Follow-Up Assay (AID 2283937; active means hit-call score of the fitted dose curve at least 0.9, where 1 is the maximum; inactive means score below 0.9)
In short: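 Cells: HEK293-PR-A-luc, 3,000/well, 10% charcoal-stripped FBS assay medium. Compound added after 5 h; 16 h, 37C, 0% CO2. ONE-Glo luciferase, luminescence. Positive fit vs DMSO.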

[14] = biological target: T1, Thyroid hormone receptor alpha (Rattus norvegicus) + Thyroid hormone receptor beta (Rattus norvegicus); test: TOX21_TR_LUC_GH3_Antagonist_Followup: Tox21 GH3 Thyroid Hormone Receptor Antagonism Luciferase Follow-Up Assay (AID 2283942)
In short: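 Antagonist mode: GH3 cells seeded 1,500/well, compounds at 15 concentrations (92 uM to 5nM final) plus T3 at 1.0 nM final, 24 h at 37C. Luciferase read with ONE-Glo after 30 min at room temperature.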

THRB (gene 7068) [15] = biological target: THRB (gene 7068) (UniProt P10828); test: TOX21_TRB_BLA_Antagonist_Followup_ratio: Tox21 Thyroid Hormone Receptor beta Antagonism Beta-lactamase (BLA) Follow-Up Assay, Ratio (AID 2283958)
In short: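 HEK293T TRb-bla (GAL4 DBD + hTRβ LBD), 2% cs-FBS phenol red-free DMEM, 5 h attach; cpds 11-pt triplicate, 18 h 37C; CCF4-AM 2 h RT; 460/530 ratio vs DMSO; CellTiter-Glo viability same wells.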

[16] = TOX21_TRB_BLA_Antagonist_Followup_viability: Viability Assessment in the Tox21 Thyroid Hormone Receptor beta Antagonism Beta-lactamase (BLA) Follow-Up Assay (AID 2283961)
In short: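 Cytotoxicity is measured in parallel with the antagonist-mode TRβ beta-lactamase screen, using ATP-coupled luciferase luminescence. Engineered HEK293T cells are treated for 18 h with 11-point compound series in triplicate.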

THRB (gene 7068) [17] = biological target: THRB (gene 7068) (UniProt P10828); test: TOX21_TRB_COA_Antagonist_Followup_ratio: Tox21 Thyroid Hormone Receptor beta Antagonism through Coactivator Recruitment Follow-Up Assay, Ratio (AID 2283967)
In short: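 Cell-free TR-FRET: GST-TRb LBD (5.0 nM) with fluorescein-SRC-2 peptide (200 nM) and Tb anti-GST antibody (2 nM), 0.10% BSA. 520:495 nm emission ratio normalized to DMSO (0%) and T3 (100%).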

[18] = biological target: Retinoic acid receptor RXR-alpha (Homo sapiens) (UniProt P19793); test: TOX21_TR_RXR_BLA_Antagonist_Followup_ratio: Tox21 Thyroid Hormone Receptor beta Retinoid X Receptor alpha (RXRa) Antagonism Beta-lactamase (BLA) Follow-Up Assay, Ratio (AID 2283972)
In short: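 Antagonist mode used GAL4 UAS-driven beta-lactamase in HEK293T cells expressing RXRa, treated for 16 h with compound concentration series. Activity was taken from the blue/green (460:530 nm) ratio of cleaved to uncleaved substrate.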

[19] = TOX21_TR_RXR_BLA_Antagonist_Followup_viability: Viability Assessment in the Tox21 Thyroid Hormone Receptor beta Retinoid X Receptor alpha (RXRa) Antagonism Beta-lactamase (BLA) Follow-Up Assay (AID 2283979)
In short: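 RXRa-bla HEK293T cells (2,500/well, phenol red-free DMEM, 2% charcoal-stripped FBS) were attached 5 h, then exposed to compounds at 11 concentrations in triplicate for 16 h at 37C. Viability measured by CellTiter-Glo ATP luminescence, bidirectional fitting versus DMSO.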

Measured: AC50

Sequence of THRA (gene 7067) (P10827 whole entry, looked up, the tested form may be a part): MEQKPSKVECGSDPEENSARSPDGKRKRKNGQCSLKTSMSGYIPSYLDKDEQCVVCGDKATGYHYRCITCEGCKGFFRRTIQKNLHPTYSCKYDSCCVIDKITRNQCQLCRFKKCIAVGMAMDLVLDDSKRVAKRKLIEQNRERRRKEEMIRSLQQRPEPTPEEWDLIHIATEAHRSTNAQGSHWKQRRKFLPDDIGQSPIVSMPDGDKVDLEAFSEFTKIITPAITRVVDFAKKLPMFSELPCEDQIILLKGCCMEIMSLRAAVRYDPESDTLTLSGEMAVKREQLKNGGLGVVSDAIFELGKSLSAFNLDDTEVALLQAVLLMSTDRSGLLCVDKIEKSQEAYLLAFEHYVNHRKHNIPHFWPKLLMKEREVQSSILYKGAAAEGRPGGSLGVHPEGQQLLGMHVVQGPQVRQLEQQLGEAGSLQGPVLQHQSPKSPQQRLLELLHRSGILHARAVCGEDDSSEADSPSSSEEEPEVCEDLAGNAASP
T1 sequence (P63059 whole entry, looked up): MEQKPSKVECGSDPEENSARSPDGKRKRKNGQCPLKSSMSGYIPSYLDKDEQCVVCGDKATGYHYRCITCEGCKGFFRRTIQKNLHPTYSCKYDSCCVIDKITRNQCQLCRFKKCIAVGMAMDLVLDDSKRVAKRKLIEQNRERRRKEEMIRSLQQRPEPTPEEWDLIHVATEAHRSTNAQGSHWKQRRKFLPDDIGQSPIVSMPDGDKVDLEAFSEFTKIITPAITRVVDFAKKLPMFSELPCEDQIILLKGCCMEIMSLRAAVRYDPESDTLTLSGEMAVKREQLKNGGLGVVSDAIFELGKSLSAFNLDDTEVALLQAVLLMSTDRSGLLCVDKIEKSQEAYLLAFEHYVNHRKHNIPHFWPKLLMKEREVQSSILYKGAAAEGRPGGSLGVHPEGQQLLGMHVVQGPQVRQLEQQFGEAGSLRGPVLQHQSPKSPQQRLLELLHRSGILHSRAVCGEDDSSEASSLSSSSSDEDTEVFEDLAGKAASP
T1 sequence (P18113 whole entry, looked up): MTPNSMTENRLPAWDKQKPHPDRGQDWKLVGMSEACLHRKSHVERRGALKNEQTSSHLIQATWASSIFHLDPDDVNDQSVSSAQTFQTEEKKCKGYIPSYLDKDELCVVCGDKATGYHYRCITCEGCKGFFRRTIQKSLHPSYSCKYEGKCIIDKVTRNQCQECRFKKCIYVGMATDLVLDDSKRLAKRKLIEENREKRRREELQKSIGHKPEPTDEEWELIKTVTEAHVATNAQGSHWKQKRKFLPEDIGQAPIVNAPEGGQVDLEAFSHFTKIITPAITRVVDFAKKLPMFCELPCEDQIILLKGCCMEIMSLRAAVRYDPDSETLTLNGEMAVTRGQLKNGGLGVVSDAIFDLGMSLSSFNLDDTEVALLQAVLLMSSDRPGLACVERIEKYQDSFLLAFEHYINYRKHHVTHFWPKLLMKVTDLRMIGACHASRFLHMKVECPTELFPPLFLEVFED
Sequence of Retinoic acid receptor RXR-alpha (Homo sapiens) (P19793 whole entry, looked up, the tested form may be a part): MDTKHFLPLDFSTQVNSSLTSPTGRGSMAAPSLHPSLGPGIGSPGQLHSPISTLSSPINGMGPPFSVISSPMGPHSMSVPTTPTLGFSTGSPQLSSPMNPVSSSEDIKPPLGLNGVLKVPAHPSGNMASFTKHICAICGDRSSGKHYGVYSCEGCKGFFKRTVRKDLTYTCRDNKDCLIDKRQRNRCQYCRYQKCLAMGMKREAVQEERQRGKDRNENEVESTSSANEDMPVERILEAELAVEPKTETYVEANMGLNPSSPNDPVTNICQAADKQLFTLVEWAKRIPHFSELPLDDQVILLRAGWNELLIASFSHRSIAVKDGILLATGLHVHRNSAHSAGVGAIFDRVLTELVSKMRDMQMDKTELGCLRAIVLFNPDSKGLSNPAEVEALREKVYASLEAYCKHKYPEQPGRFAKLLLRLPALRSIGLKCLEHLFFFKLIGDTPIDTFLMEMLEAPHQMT
Sequence of PGR (gene 5241) (P06401 whole entry, looked up): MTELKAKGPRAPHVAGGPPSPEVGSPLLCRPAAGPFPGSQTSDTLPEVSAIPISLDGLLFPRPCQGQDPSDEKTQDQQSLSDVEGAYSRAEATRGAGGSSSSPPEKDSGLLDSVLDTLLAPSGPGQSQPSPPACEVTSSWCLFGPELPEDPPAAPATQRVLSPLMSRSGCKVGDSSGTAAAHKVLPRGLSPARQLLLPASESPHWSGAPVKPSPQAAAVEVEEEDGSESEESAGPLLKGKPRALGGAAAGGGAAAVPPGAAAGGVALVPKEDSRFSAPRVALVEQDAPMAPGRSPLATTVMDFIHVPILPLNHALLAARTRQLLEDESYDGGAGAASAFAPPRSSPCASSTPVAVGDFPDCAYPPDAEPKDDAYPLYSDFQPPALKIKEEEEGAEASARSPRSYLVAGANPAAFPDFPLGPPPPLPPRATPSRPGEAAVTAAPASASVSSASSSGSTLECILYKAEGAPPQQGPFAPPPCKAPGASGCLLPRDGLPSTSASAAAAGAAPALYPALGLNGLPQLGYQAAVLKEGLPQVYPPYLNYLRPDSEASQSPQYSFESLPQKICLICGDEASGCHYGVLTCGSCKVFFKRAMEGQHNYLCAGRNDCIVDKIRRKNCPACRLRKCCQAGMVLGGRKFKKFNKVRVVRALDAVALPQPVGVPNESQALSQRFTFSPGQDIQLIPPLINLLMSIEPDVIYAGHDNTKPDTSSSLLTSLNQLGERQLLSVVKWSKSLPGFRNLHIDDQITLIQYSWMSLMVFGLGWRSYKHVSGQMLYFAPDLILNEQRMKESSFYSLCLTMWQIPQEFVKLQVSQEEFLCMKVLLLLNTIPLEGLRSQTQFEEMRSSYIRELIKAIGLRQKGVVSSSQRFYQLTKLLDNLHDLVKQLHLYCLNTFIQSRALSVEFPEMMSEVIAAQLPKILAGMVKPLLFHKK
Sequence of THRB (gene 7068) (P10828 whole entry, looked up, the tested form may be a part): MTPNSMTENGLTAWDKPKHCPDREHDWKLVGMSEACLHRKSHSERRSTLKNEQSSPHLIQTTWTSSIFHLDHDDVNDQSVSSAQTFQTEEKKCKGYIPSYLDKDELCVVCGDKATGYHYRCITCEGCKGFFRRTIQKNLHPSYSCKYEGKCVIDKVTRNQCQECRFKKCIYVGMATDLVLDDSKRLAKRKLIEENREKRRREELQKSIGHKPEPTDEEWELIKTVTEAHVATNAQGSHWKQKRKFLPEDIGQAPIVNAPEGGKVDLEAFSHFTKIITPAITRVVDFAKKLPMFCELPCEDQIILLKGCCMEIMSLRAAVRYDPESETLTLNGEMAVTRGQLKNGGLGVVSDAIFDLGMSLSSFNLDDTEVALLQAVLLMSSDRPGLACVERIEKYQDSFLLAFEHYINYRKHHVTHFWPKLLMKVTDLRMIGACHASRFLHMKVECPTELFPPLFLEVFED

O=S1(=O)OCC2C(CO1)C1(Cl)C(Cl)=C(Cl)C2(Cl)C1(Cl)Cl (stereo not given)
active: PGR (gene 5241) [1] 24.2 µM | PGR (gene 5241) [4] 27.1 µM
inactive: [2] | [3] | [5] | [6]

O=C(O)C(Cl)Cl
inactive: [7] | THRA (gene 7067) | THRB (gene 7068) [8] | [9] | THRB (gene 7068) [10] | [11] | [12]

CCOP(=S)(Oc1ccc([N+](=O)[O-])cc1)c1ccccc1 (stereo not given)
inactive: [3] | [6]
active: PGR (gene 5241) [1] 5.36 µM | PGR (gene 5241) [4] 7.8 µM

CCOP(=S)(OCC)SCSc1ccc(Cl)cc1
inactive: [2] | [3]
active: PGR (gene 5241) [1] 9.94 µM | PGR (gene 5241) [4] 20.4 µM

CO/N=C(/C(=O)OC)c1ccccc1COc1ccccc1C
active: PGR (gene 5241) [1] 37.1 µM | PGR (gene 5241) [4] 31.5 µM | [14] 9.33 µM | THRB (gene 7068) [15] 23.1 µM
inactive: [2] | [3] | PGR (gene 5241) [13] | [16] | THRB (gene 7068) [17] | [18] | [19]

CCC1(c2ccccc2)C(=O)N=C(O)NC1=O (stereo not given)
inactive: [7] | THRA (gene 7067) | THRB (gene 7068) [8] | [9] | THRB (gene 7068) [10] | [11] | [12]

CC(Cc1ccc(OCC(=O)O)cc1)NCC(O)c1csc(C(F)(F)F)n1 (stereo not given)
inactive: [7] | THRA (gene 7067) | [9] | THRB (gene 7068) [10] | [11] | [12]
